In PubChem BioAssay (Tox21):
Records with an inconclusive call do not appear. Activity calls are given as the source filed them. Unless noted, calls come from the whole dose curve.

Tests used:
[1] = Nuclear factor erythroid 2-related factor 2/antioxidant responsive element (Nrf2/ARE) small molecule agonists: qHTS cell viability counter screen in human keratinocytes (AID 1919968; active = well fitted curve in the direction sought with a large enough effect in the repeat runs; an effect the other way counts as inactive or inconclusive; note: nearly all actives have a fitted effect of over 55% in size)
In short: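 KeratinoSens HaCaT cells, 1,500/well, preincubated 5 h, then exposed to compounds in DMSO for 23 h at 37 C/5% CO2. Viability read as CellTiter-Fluor fluorescence after 1 h, in the same wells as the ARE-luciferase read.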

[2] = biological target: KiSS-1 receptor (Homo sapiens) (UniProt Q969F8); assay: Human kisspeptin (KISS1R) small molecule agonists, calcium flux assay in KISS1R-HEK293 cells (AID 1920064; active = well fitted curve in the direction sought with a large enough effect in the repeat runs; an effect the other way counts as inactive or inconclusive)
In short: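 HEK293 cells stably expressing human KISS1R were loaded with calcium dye for 1 h at 37 C, then given compound; fluorescence (Ex/Em 480/540) was read kinetically for 3 min. Fifteen concentrations, triplicate.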

[3] = G protein-coupled receptor (GPCR) small molecule agonists, calcium flux assay: HEK293 wild type cell line counter screen (AID 1920065)
In short: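 Wild-type HEK293 cells plated 18 h, loaded with calcium dye 1 h at 37 C, then compounds added in agonist mode (ATP as positive control). Kinetic fluorescence Ex/Em 480/540 recorded 3 min at 1 sec intervals; 15 concentrations, triplicate.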

[4] = p53 small molecule agonists, cell-based qHTS assay with human liver microsomes (AID 1963577)
In short: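 p53RE-bla cells, 4,000/well, compound added after 5 h, with human liver microsomes 0.5 mg/mL and NADPH 0.5 mg/mL final; 16 h at 37 C, then LiveBLAzer 2 h RT, fluorescence.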

[5] = p53 small molecule agonists, cell-based qHTS assay with rat liver microsomes (AID 1963578)
In short: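 p53RE-bla cells, 4,000/well, pre-incubated 5 h, then given compounds plus rat liver microsomes (0.5 mg/mL final) and NADPH (0.5 mg/mL final). Incubation 16 h at 37 C; beta-lactamase reporter read by LiveBLAzer fluorescence after 2 h at room temperature.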

[6] = p53 small molecule agonists, cell-based qHTS assay with rat liver microsomes: qHTS cell viability counter screen (AID 1963580); note: nearly all actives have a fitted effect of over 45% in size
In short: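 HCT-116 p53RE-bla, 4,000 cells/well, 5 h pre-incubation; cpd + rat liver microsomes 0.5 mg/mL + NADPH 0.5 mg/mL (final); 16 h, 37 C; CellTiter-Glo, 30 min RT; luminescence.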

[7] = p53 small molecule agonists, cell-based qHTS assay (AID 1963582; active = well fitted activation curve with a large enough effect in the signal ratio in the repeat runs, not every such curve was filed as active; the % refers to the signal ratio)
In short: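 p53RE-bla reporter cells, compounds added in DMSO after 5 h plating, incubated 16 h at 37 C. Beta-lactamase read via 2 h room-temperature LiveBLAzer B/G FRET substrate, fluorescence intensity.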

[8] = biological target: 5-hydroxytryptamine receptor 2A (Homo sapiens) (UniProt P28223); assay: 5-hydroxytryptamine receptor 2A (HTR2A) small molecule antagonists, cell-based qHTS assay (AID 1963586); note: nearly all actives have a fitted effect of over 45% in size
In short: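 Antagonist-mode intracellular calcium assay: DOI (4 nM) added after 5 min compound pre-incubation at room temperature to dye-loaded HTR2A-CHO cells. Fluorescence followed for 3 min, sampled every second.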

[9] = biological target: 5-hydroxytryptamine receptor 2A (Homo sapiens) (UniProt P28223); assay: 5-hydroxytryptamine receptor 2A (HTR2A) small molecule agonists, cell-based qHTS assay (AID 1963587); note: nearly all actives have a fitted effect of over 30% in size
In short: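 Kinetic calcium-flux fluorescence (2 min, 1 sec intervals) after compound addition in agonist mode. HTR2A-CHO cells were cultured 18 h, then dye-loaded 1 h at 37 C.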

[10] = biological target: Muscarinic acetylcholine receptor M1 (Homo sapiens) (UniProt P11229); assay: Cholinergic receptor muscarinic 1 (CHRM1) small molecule antagonists, cell-based qHTS assay (AID 1963588); note: nearly all actives have a fitted effect of over 40% in size
In short: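 CHRM1-CHO calcium-flux assay, antagonist mode. Cells were seeded 18 h, dye-loaded 1 h at 37 C and given compound for 5 min at RT, then acetylcholine was added at 50nM. FDSS fluorescence was read 3 min; 15 concentrations, three runs.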

[11] = biological target: Muscarinic acetylcholine receptor M1 (Homo sapiens) (UniProt P11229); assay: Cholinergic receptor muscarinic 1 (CHRM1) small molecule agonists, cell-based qHTS assay (AID 1963589); note: nearly all actives have a fitted effect of over 35% in size
In short: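 CHO cells stably expressing human CHRM1 were loaded with calcium dye for 1 h at 37 C, then compound was added in agonist mode. Intracellular calcium fluorescence was followed kinetically at 1 s intervals. Fifteen concentrations were tested in three independent runs.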

[12] = cAMP Responsive Elements (CRE) small molecule agonists, cell-based qHTS assay (AID 1963590)
In short: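 CRE-bla HEK 293T cells, 2,000/well in DMEM with 10% dialyzed FBS and 25 mM HEPES, pre-incubated 18 h at 37 C, then exposed to compound 3 h at 37 C. Beta-lactamase reporter read with LiveBLAzer B/G FRET substrate after 2 h at room temperature.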

[13] = cAMP Responsive Elements (CRE) small molecule antagonists, cell-based qHTS assay (AID 1963591; active = well fitted inhibition curve with a large enough effect in the signal ratio in the repeat runs, not every such curve was filed as active; the % refers to the signal ratio)
In short: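 CRE-bla HEK293T cells plated 18 h, then given compound plus NKH477 at 0.25 uM final for 3 h at 37C. Beta-lactamase reporter read with LiveBLAzer B/G FRET substrate after 2 h at room temperature.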

[14] = biological target: Beta-2 adrenergic receptor (Homo sapiens) (UniProt P07550); assay: Adrenergic beta2 receptor (ADRB2) small molecule antagonists, cell-based qHTS assay (AID 1963592); note: series mostly up to about 92 µM; nearly all actives have a fitted effect of over 50% in size
In short: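 Cells (CHO, stable ADRB2 overexpression) incubated 18-20hr at 37C; compounds added from DMSO; agonist mix (1nM isoproterenol, 100uM IBMX, 25uM Ro-20-1724) added; 0.5hr RT; d2-cAMP and anti-cAMP-cryptate added; 1hr RT; 665/615 nm read.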

[15] = biological target: D(2) dopamine receptor (Homo sapiens) (UniProt P14416); assay: Dopamine D2 receptor (DRD2) small molecule agonists, cell-based qHTS assay (AID 1963594); note: nearly all actives have a fitted effect of over 35% in size
In short: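 cAMP accumulation in DRD2-HEK293 cells measured by HTRF after 1 h detection; compounds added 10 min before NKH477 (200nM […]) forskolin-analogue stimulation, 30 min at room temperature, with Ro20-1724 present at 0.1 mM final.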

[16] = biological target: D(2) dopamine receptor (Homo sapiens) (UniProt P14416); assay: Dopamine D2 receptor (DRD2) small molecule antagonists, cell-based qHTS assay (AID 1963595; active = well fitted inhibition curve with a large enough effect in the signal ratio in the repeat runs, with a control signal flat; the % refers to the signal ratio)
In short: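 Cells were plated and grown for 24 h at 37 °C. Ro20-1724 (0.1 mM final) went in first, then compound for 10 min. NKH477 (200 nM) with quinpirole (12 nM) followed for 30 min at RT, then HTRF detection reagents for 1 h.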

[17] = p53 small molecule agonists, cell-based qHTS assay: qHTS cell viability counter screen (AID 1963581); note: nearly all actives have a fitted effect of over 45% in size
In short: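 p53RE-bla HCT-116 cells, compounds added 5 h after plating and incubated 16 h at 37 C. Cytotoxicity measured in the same wells as intracellular ATP by CellTiter-Glo luminescence after 30 min at room temperature.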

[18] = biological target: Beta-2 adrenergic receptor (Homo sapiens) (UniProt P07550); assay: Adrenergic beta2 receptor (ADRB2) small molecule agonists, cell-based qHTS assay (AID 1963593);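 note: CHO cells stably overexpressing human ADRB2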
In short: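 CHO cells stably over-expressing ADRB2 were plated overnight at 37C, then dosed with compounds plus a stimulation mix containing 100uM IBMX and 25uM Ro-20-1724 for 0.5hr at room temperature. cAMP was measured by HTRF competition, 1hr.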

[19] = p53 small molecule agonists, cell-based qHTS assay with human liver microsomes: qHTS cell viability counter screen (AID 1963579); note: nearly all actives have a fitted effect of over 45% in size
In short: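 p53RE-bla cells, 4,000/well, dosed 5 hours after plating, with human liver microsomes (0.5 mg/mL final) plus NADPH (0.5 mg/mL final), 16 hours at 37 C. Viability read as CellTiter-Glo luminescence after 30 min at room temperature.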

Measured: Potency

Chain of D(2) dopamine receptor (Homo sapiens) (P14416 whole entry, looked up): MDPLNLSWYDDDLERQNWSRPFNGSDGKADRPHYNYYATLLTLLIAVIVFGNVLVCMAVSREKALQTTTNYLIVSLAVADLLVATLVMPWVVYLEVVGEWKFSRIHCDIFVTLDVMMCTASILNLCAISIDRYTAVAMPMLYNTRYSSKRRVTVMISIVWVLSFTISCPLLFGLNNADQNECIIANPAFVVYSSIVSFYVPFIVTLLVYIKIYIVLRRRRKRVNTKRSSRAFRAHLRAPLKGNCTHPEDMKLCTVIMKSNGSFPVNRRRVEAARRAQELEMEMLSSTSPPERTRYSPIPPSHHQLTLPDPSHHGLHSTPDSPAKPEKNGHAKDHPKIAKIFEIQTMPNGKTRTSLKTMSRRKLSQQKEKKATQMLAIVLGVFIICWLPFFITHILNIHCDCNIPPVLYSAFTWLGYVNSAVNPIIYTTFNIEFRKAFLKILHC
Chain of 5-hydroxytryptamine receptor 2A (Homo sapiens) (P28223 whole entry, looked up): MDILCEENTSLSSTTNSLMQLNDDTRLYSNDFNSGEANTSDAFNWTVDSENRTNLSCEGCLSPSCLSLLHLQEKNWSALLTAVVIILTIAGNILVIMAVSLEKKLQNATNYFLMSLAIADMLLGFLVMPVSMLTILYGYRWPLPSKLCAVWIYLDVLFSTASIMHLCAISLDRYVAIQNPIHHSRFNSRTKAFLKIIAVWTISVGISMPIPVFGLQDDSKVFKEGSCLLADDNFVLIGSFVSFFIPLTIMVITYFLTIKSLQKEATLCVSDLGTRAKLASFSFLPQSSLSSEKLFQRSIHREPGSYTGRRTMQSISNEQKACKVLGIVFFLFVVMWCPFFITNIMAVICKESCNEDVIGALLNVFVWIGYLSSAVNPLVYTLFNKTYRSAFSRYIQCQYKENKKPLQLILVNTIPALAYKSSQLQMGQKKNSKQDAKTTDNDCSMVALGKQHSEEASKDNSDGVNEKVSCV
Chain of Muscarinic acetylcholine receptor M1 (Homo sapiens) (P11229 whole entry, looked up): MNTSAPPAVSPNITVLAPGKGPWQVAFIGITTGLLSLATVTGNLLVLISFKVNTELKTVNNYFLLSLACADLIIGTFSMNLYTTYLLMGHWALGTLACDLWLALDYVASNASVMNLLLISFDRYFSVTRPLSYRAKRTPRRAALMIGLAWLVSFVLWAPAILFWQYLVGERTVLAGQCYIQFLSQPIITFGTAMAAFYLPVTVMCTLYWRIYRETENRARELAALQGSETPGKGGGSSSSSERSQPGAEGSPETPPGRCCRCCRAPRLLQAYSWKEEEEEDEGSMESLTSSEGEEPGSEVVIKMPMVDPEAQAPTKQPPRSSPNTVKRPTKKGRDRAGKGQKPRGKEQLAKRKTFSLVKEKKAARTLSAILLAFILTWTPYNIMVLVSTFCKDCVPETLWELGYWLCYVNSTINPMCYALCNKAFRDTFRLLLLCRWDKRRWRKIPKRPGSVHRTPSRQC
Chain of Beta-2 adrenergic receptor (Homo sapiens) (P07550 whole entry, looked up): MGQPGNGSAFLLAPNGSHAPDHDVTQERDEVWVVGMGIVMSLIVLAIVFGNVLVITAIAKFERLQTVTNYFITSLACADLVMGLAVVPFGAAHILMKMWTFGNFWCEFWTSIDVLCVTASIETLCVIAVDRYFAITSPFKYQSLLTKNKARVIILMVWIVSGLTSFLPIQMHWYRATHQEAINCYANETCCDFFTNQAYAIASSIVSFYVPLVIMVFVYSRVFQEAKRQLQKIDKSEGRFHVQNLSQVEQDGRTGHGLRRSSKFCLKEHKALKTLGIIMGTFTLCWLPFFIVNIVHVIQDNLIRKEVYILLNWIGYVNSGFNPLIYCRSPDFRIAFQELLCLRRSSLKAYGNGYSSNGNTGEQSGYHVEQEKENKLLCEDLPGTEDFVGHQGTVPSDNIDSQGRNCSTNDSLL
Chain of KiSS-1 receptor (Homo sapiens) (Q969F8 whole entry, looked up): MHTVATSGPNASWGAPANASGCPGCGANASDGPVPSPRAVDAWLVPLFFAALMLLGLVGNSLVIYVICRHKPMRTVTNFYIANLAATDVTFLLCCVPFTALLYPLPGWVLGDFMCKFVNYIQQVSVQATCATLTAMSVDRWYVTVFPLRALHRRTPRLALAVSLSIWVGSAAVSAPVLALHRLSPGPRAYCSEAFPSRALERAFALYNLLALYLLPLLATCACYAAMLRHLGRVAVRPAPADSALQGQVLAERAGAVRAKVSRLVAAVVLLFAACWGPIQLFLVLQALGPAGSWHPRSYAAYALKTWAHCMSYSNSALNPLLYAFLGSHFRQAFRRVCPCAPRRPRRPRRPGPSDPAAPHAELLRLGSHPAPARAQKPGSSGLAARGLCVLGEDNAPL

CN=C=O
inactive: [1] | [2] | [3] | [4] | [5] | [6] | [7] | [8] | [9] | [10] | [11] | [12] | [13] | [14] | [15] | [16]

C=C1CC[C@@]2(O)[C@H]3Cc4ccc(O)c5c4[C@@]2(CCN3CC2CC2)[C@H]1O5
inactive: [1] | [2] | [3] | [4] | [5] | [6] | [17] | [7] | [8] | [9] | [10] | [11] | [12] | [13] | [14] | [18] | [15] | [16]

CCNc1nc(NC(C)C)nc(OC)n1
inactive: [1] | [2] | [3] | [4] | [5] | [19] | [6] | [17] | [7] | [8] | [9] | [10] | [11] | [12] | [13] | [14] | [15] | [16]

NC(=O)OCCCc1ccccc1
inactive: [1] | [2] | [3] | [4] | [5] | [19] | [6] | [7] | [8] | [9] | [10] | [11] | [12] | [13] | [14] | [18] | [16]
